IEC-6 cytotox = cytotoxicity in IEC-6 intestinal epithelial cells, primary screen, cytotoxicity control for KLF5 inhibitor project, cell-based, luminescence. IEC-6 cytotoxicity, luminescence viability. inhibition, % at 5 µM. 290,000 tested, 0.78% active; in the data active = inhibition above about 22%;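 note: 0% = plate median of test compound wells and 100% = cytotoxic reference compound wells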
aSyn UTR inh = MLPCN primary screen, SNCA 5' untranslated region. alpha-synuclein 5'UTR reporter, inhibitor activity. inhibition, % (tested at 7.5 µM). 300,000 tested, 0.82% active. AID 1813, 2009; in the data active = inhibition above about 60%; inconclusive = no clear call, values can overlap the other calls;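 note: H4 neuroglioblastoma cells stably carrying SNCA 5'UTR luciferase fusion; 0% = DMSO wells and 100% = positive control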
KLF5 inh = KLF5 expression inhibitors, primary screen, DLD-1 cells, luminescence. inhibition, % at 5 µM. 290,000 tested, 0.23% active. DLD-1 KLF5 promoter-luciferase reporter;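 active = inhibition above a per-plate limit of that plate's mean compound inhibition plus 3 SD, cut at about 60% in these data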;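 note: 0% = DMSO wells and 100% = LY294002 at 200 µM; higher means less KLF5 promoter-driven luciferase light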
CSC inhib = cancer stem cell viability inhibitors, primary screen, luminescence. cancer stem cell-like cells viability. inhibition, % at 7.5 µM. 300,000 tested, 1.1% active. AID 2717, 2010; in the data active = inhibition above about 75%; inconclusive = no clear call, values can overlap the other calls; tested in HMLE shEcad cells
SKKanGAS inh = S. pyogenes SKKanGAS growth inhibitors in kanamycin, primary screen, streptokinase expression inhibitor project, SKKanGAS strain, BacTiter-Glo luminescence; inhibition, % at 7.5 µM; 6 h; 300,000 tested, 1.3% active;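 active = mean replicate score, as percent of positive control median, at least 50; inconclusive = mean below 50 but one replicate at or above 50; inactive = mean and every replicate below 50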;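 note: strain carries kanamycin resistance gene driven by streptokinase promoter and grows in 40 µg/ml kanamycin; loss of luminescence reflects streptokinase promoter inhibition or plain growth inhibition; 0% = median of DMSO wells and 100% = positive control at its reference dose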
* marks the source's active call; other numbers are inactive results; ? = inconclusive; / = not tested or not shown; ! = a repeat was not active. Rows were chosen to be rich in hits. Some 3% of all compounds tested hit in one or more screens of this group.

SMILES | IEC-6 cytotox | aSyn UTR inh | KLF5 inh | CSC inhib | SKKanGAS inh
COc1c(N2CCN(C(=S)NC3CC4CCC3C4)C(C)C2)c(F)cc2c(=O)c(C(=O)O)cn(C3CC3)c12 (centres undefined) | -5 | 6 | -25 | 23 | 101*
COc1ccc(-c2cn3cc(C)ccc3n2)cc1F | 9 | 77* | -4 | -9 | -18
O=C(O)c1cccc(NC(=S)NC(=O)c2ccc(-c3ccc(Cl)cc3)o2)c1 | -1 | 6 | -26 | -7 | 23
OC(CNCc1ccccn1)c1ccccc1 (centres undefined) | 3 | 2 | 14 | -11 | 0
Cc1ccc(S(=O)(=O)Nc2ccc(NC(=O)Nc3cccc(C(F)(F)F)c3)cc2)cc1 | 5 | -10 | 8 | 96* | -15
CCC(=O)Nc1ccc(C(=O)Cn2ncc(Cl)c(Cl)c2=O)cc1 | 18 | -53 | 28 | ? | -6
COc1ccc(/C=N/NC(=O)CCn2cnc(-c3ccccc3)c2-c2ccccc2)cc1 | 40* | ? | 9 | 52 | 105*
CN(C)CC/C=C1\c2ccccc2Sc2ccc(Cl)cc21 | -2 | -7 | -7 | 8 | 2
CC1Cc2ccccc2N1Cc1cccc([N+](=O)[O-])c1 (centres undefined) | -1 | 22 | -16 | -8 | 7
COc1ccc(-c2nc(/C=C3\C(C)=Nc4ccccc43)c(O)o2)cc1 | 4 | -20 | -19 | 7 | 58*
O=C(CSc1nnc(NC(=O)C2CC(=O)N(c3ccccc3)C2)s1)NCc1ccco1 (centres undefined) | -5 | -10 | -34 | -25 | 1
CCCCCCCCCCC[N+](C)(C)CC/C=C1/c2ccccc2Sc2ccc(Cl)cc21 | 3 | 15 | -7 | 59 | 90*
Cc1c(C)n2c(SCC(=O)N3CCCCC3)nnc2[nH]c1=O | / | 5 | / | -9 | -11
Cc1cccc(C(=O)N[C@H](C(=O)Nc2nnc(C3CC3)s2)C(C)C)c1 | 6 | -12 | -6 | -16 | -8
Fc1ccccc1Cc1noc(CN(Cc2ccccn2)CC2CCCO2)n1 (centres undefined) | -6 | 23 | -1 | -3 | 0
O=C(NCCN1CCCC1)c1ccc2c(c1)N(Cc1cccc(Cl)c1)C(=O)c1ccccc1S2(=O)=O | -7 | -22 | -5 | 107* | -2
CCOC(=O)c1ccc(Oc2cn[nH]c2-c2ccc(OCC(=O)NN)cc2O)cc1 | 4 | 0 | 8 | 15 | 99*
FC(F)(F)c1nnc2c(Sc3ccc(Cl)cc3)nc3ccccc3n12 | 2 | 37 | -29 | 49 | -4
CC1(C)c2ccccc2-n2c1cc1oc(=O)cc(O)c1c2=O | 1 | 20 | 11 | 22 | 96*
CCSc1nnc(NC(=O)c2cnccn2)s1 | / | -43 | / | -19 | 4
Cc1nc(C(=O)NNC(=O)c2c(-c3c(Cl)cccc3Cl)noc2C)cs1 | 17 | 63* | 6 | 35 | 12
Clc1ccc2c(c1)C(N1CCNCC1)Cc1ccccc1S2 (centres undefined) | 12 | 21 | 17 | -6 | 17
CC(C)OCCCNC(=O)C1CCC(CNS(=O)(=O)c2ccccc2)CC1 (centres undefined) | -4 | 17 | -10 | 0 | 2
CCCC[n+]1ccn(C2=C([O-])c3ccccc3C(=O)/C2=N\S(=O)(=O)c2ccccc2)c1 | -10 | 55 | -2 | 20 | 59*
CCCn1c(NC(=O)C2CCN(C(=O)c3ccccc3C)CC2)nc2ccccc21 | / | 3 | / | 1 | -7
SMILES | IEC-6 cytotox | aSyn UTR inh | KLF5 inh | CSC inhib | SKKanGAS inh
O=C(O)c1ccc(S(=O)(=O)/N=C2\C=C(Nc3ccccc3F)C(=O)c3ccccc32)cc1 | 11 | -45 | -105 | 104* | 88*
C/C(=N\NC(=O)c1cccc2ccccc12)c1ccccn1 | 16 | 60 | 50 | / | 79*
O=C(Cc1ccc([N+](=O)[O-])cc1)N1CCCCCC1 | -3 | -18 | -19 | 2 | -2
CCCN1CCC(=NNc2ccc(S(=O)(=O)N(CC)CC)cc2[N+](=O)[O-])CC1 | -1 | 79* | -4 | 48 | 3
COc1ccc(CCNC(=O)C(=O)NCC2OCCN2S(=O)(=O)c2cc(F)ccc2F)cc1OC (centres undefined) | -3 | 15 | -22 | -7 | -1
O=C(Nc1cccc(S(=O)(=O)N2CCCCCC2)c1)C1CC(=O)N(c2ccc3c(c2)OCCO3)C1 (centres undefined) | / | 19 | / | -3 | 8
Cc1ccc(NC(=O)Cn2c(=O)oc3ccccc32)c(C)c1 | -10 | 9 | -21 | -12 | 5
CC(C)CC(=O)NC(NC(=S)Nc1sc2c(c1C#N)CCCC2)C(Cl)(Cl)Cl (centres undefined) | 6 | -12 | 10 | 80* | 56*

Screens (PubChem BioAssay)
